Screens: PubChem BioAssay, several laboratories
An excerpt weighted towards active compounds, which were near 4.1% of everything screened.
Anthrax LF prot = blocks Bacillus anthracis lethal factor protease; AID 588501; P15917; inhibition, % at 10 µM; multiplex microsphere protease cleavage assay, LF; 360,000 tested, 0.12% active; further: plate controls were buffer without enzyme for full effect and enzyme alone for no effect
BoNT-A LC inh2 = BoNT A light chain protease inhibition; multiplex microsphere protease substrate cleavage, flow cytometry; inhibition, % at 10 µM; 360,000 tested, 0.17% active; AID 588499; further: plate controls were buffer without enzyme for full effect and enzyme alone for no effect
Autofluor counter = flagged as autofluorescent in microsphere protease counterscreen. compound autofluorescence counterscreen, microsphere flow cytometry; hits give high values. fluorescence intensity (test concentration not listed). 360,000 tested, 3.1% active. AID 624483; in the data active means fluorescence intensity above about 16000; inconclusive means no clear call, values can overlap the other calls
MazEF act = activators of E. coli MazEF toxin-antitoxin RNase | P0AE70 | FAM/BHQ RNA-DNA oligo cleavage fluorescence, 5 h | activation, % at 20 µM | 350,000 tested, 0.32% active | AID 504720; in the data active means activation above about 50%
DUSP3 inh = DUSP3 (human) phosphatase inhibition | recombinant VHR phosphatase, pNPP absorbance | inhibition, % at 13.3 µM | 290,000 tested, 0.52% active | AID 1654; in the data active means inhibition above about 50%
BoNT F protease = inhibitors of Botulinum neurotoxin F light chain protease; Multiplex microsphere protease cleavage assay, flow cytometry; inhibition, % at 10 µM; 360,000 tested, 0.22% active; AID 588497; in the data active means inhibition above about 35%, passing the limit was not always enough; inconclusive means no clear call, values can overlap the other calls; further: plate controls were buffer without enzyme for full effect and enzyme alone for no effect
* hit, by the source's call; ? = inconclusive; · = no result given. Unless noted, no stated cut-off is given here; in the data, active means inhibition above about 30%; inconclusive means no clear call, values can overlap the other calls; inactive means below that.

SMILES | Anthrax LF prot | BoNT-A LC inh2 | Autofluor counter | MazEF act | DUSP3 inh | BoNT F protease
CCOC(=O)/C=C1\SCC(=O)N1CC(=O)c1ccc[nH]1 | 2 | 2 | 21362* | 6 | 21 | 5
Cc1ccc(NC2=CC(=O)C(=O)c3ccccc32)cc1 | -2 | -1 | 16510* | 4 | -1 | -5
NC(=O)C1(N2CCCCC2)CCN(C(=S)NCCc2ccccc2)CC1 | 3 | 0 | 4719 | 1 | 23 | -6
CCN1C(=O)c2cccc3c(NC(=O)c4ccc5c(c4)OCCO5)ccc1c23 | -1 | 0 | 4221 | 95* | 22 | -3
CN(C(=S)Nc1ccccc1F)C1(c2ccccc2Cl)CCCCC1=O (configuration not stated) | -5 | -1 | 20195* | 3 | 13 | -4
COc1cc(C(=O)N2CC(C)OC(C)C2)c([N+](=O)[O-])cc1OC (configuration not stated) | 4 | 2 | 18981* | -7 | -4 | 1
COc1ccc(N2CCN(C(=O)c3ccc(-n4nc(C)cc4C)cc3)CC2)cc1 | -3 | -4 | 25032* | 0 | 7 | -8
COc1ccc(NS(=O)(=O)c2ccc3c(c2)N(C(C)=O)CC(C)S3)c(OC)c1 (configuration not stated) | 2 | 1 | 4022 | -19 | 6 | 4
Cc1ccccc1-c1cccc([C@@H]2C[C@H]3[C@H](CON3C)CN2C(=O)CCc2ccccc2)c1 | 6 | 0 | 3301 | 0 | · | -2
COc1ccc(NC(=O)N2CC(C)OC(C)C2)cc1OC (configuration not stated) | -2 | -2 | 24184* | 0 | 33 | -4
O=C1C2CC=C(Cl)CC2C(=O)N1c1ncn[nH]1 (configuration not stated) | -2 | -1 | 2637 | 0 | 13 | -16
Cn1c(=O)c(=O)n(C)c2cc(S(=O)(=O)N3CCCCCC3)ccc21 | -4 | ? | 19386* | 2 | 19 | -2
O=C(CNC(=O)Cc1ccccc1)NCC(=O)OCc1ccc(C(=O)c2ccccc2)cc1 | -7 | -1 | 16310* | -1 | 5 | -3
CC(C)CN(C(=O)COC(=O)c1cc2ccccc2cc1O)c1c(N)n(Cc2ccccc2)c(=O)[nH]c1=O | -7 | -73 | ? | -29 | · | -113
CN(C)c1ccc(C(O)P(=O)(OC2CCCCC2)OC2CCCCC2)cc1 (configuration not stated) | · | · | · | 8 | 12 | ·
Cc1cccc(NC(=O)NCC(F)(F)F)n1 | -9 | ? | 19660* | 4 | 12 | 2
Cc1ccc(S(=O)(=O)N2CCCN(C(=O)c3cc4ccccc4[nH]3)CC2)cc1 | -3 | 1 | 5562 | -6 | 50* | -6
CN(Cc1nc(-c2ccccn2)no1)S(=O)(=O)c1ccc(Cl)cc1 | 1 | 4 | 21655* | 4 | -6 | 4
O=C(CCC(=O)N1CCN(S(=O)(=O)c2ccc([N+](=O)[O-])cc2)CC1)N1CCOCC1 | -7 | 0 | 3666 | 0 | · | 3
O=C(O)c1ccc(N/N=C/C(Br)=C/c2ccccc2)cc1 | 6 | 0 | 3416 | 61* | 1 | -3
CCN(CC)S(=O)(=O)c1ccc2oc(C(=O)NCCCN3CCOCC3)c(C)c2c1 | -3 | 1 | 6557 | -7 | -4 | 0
CCOc1ncnc2c1oc1nc(CC(C)C)c3c(c12)CC(C)(C)OC3 | 0 | 2 | 19881* | 5 | 19 | 3
COc1cccc2sc3cc(NCc4ccc(C)o4)ccc3c(=O)c12 | -4 | 1 | 4500 | 1 | · | -2
Cc1nnc(SCC(=O)c2ccc(S(=O)(=O)N3CCOCC3)cc2)n1-c1ccccc1 | -2 | ? | 24041* | 7 | 22 | -6
CC(=O)OCCOc1nc(NC(C)C)nc(NC(C)C)n1 | 1 | -1 | 8121 | 0 | 21 | -5
Cc1ccccc1OC(C)C(=O)Nc1ccc2c(c1)OCO2 (configuration not stated) | -2 | 4 | 5537 | -4 | 18 | 2
CCOC(=O)c1nn(-c2ccccc2)c(=O)cc1SC(C)C | -1 | 0 | 11481 | 3 | 7 | 2
COc1ccc(CC(=O)n2nc(-c3ccccc3)nc2NCc2ccco2)cc1 | -5 | 0 | 5883 | -2 | -1 | 0
CCn1nc(C(=O)NCCc2ccc3c(c2)OCCO3)c2ccccc2c1=O | 1 | 0 | 3697 | 0 | · | -1
